# Compounds without any hit were thinned out: in the full panel of roughly 83,000, 20% have a hit.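 Method: cells in 96-well plates; compound added at one concentration; 48 h incubation; percent growth measured; values under 10 scored active.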 Values without a mark were called inactive. Active and inactive are the calls of the source.
# What was measured:
# Experiment in all cases: NCI-60 one-dose screen, 48 h (100 = growth as untreated, 0 = no growth, -100 = all killed)
# Settings in all cases: 10 µM unless noted
# SNB-75 CNS = system: SNB-75 CNS
# SNB-19 CNS = system: SNB-19 CNS
# U251 CNS = system: U251 CNS
# SK-MEL-5 melanoma = system: SK-MEL-5 melanoma
# UACC-62 melanoma = system: UACC-62 melanoma
# LOX IMVI melanoma = system: LOX IMVI melanoma
# SK-MEL-28 melanoma = system: SK-MEL-28 melanoma
# PC-3 prostate = system: PC-3 prostate
# SK-MEL-2 melanoma = system: SK-MEL-2 melanoma
Structure (SMILES),growth (SNB-75 CNS),growth (SNB-19 CNS),growth (U251 CNS),growth (SK-MEL-5 melanoma),growth (UACC-62 melanoma),growth (LOX IMVI melanoma),growth (SK-MEL-28 melanoma),growth (PC-3 prostate),growth (SK-MEL-2 melanoma)
CCCCCCC(C)(O)c1ccccc1 (stereo unspecified),90.6%,104%,109%,109%,96.5%,92%,115%,–,–
Clc1ccc([C@@H]2C[C@@H]3Cc4cc(Br)c5ccccc5c4N2O3)c(Cl)c1,56.2%,83.8%,60.6%,93.8%,62.8%,72.1%,69.9%,–,–
COc1cc2c(c(OC)c1OC)-c1ccc(NN(C(=O)c3ccccc3)C(=O)c3ccccc3)c(=O)cc1[C@@H](NC(C)=O)CC2 (tested in a mixture with another compound),27.7%,49.1%,24.8%,20.2%,59.6%,–,–,40.9%,10.4%
O=C(CCc1nnc(Cn2ccnc2)o1)c1nc2ccccc2[nH]1,97.9%,108%,110%,104%,91%,90.4%,116%,–,–
c1coc([C@@H]2C[C@@H]3Cc4ccc5ccccc5c4N2O3)c1,89.2%,104%,102%,101%,103%,103%,111%,–,–
COc1ccc(-c2cc(Cc3cccs3)c(=O)n(Cn3cncn3)n2)cc1,106%,91.8%,97.2%,92.9%,86.2%,98%,–,–,–
CCCCCCC/C(=N\N=C(N)N)c1ccc(O)cc1,81.6%,37.1%,30.7%,–,51.4%,31.4%,60.4%,24.6%,48.3%
COC(=O)CCC1=C(C)/C(=C/c2[nH]c(-c3ccc[nH]3)cc2OC)N=C1C,-32% (active),44.7%,-1.49% (active),-92% (active),-49.6% (active),-64.3% (active),–,–,–
NC(=O)c1ncn([C@@H]2O[C@H](CO)[C@@H](O)[C@H]2O)n1,92.2%,96.2%,94.7%,–,104%,84.2%,115%,86%,103%
O=C(CCc1nnc(SCc2ccccc2)s1)c1nc2ccccc2[nH]1,90.5%,93.2%,89.6%,99.4%,84.8%,80.8%,108%,–,–
CC1=CSC2=NCCN12,98.4%,101%,109%,106%,100%,94.4%,118%,–,–
COC(=O)CC1=C(C)/C(=C/c2[nH]c(-c3ccc[nH]3)cc2OC)N=C1C,-38.6% (active),32.3%,5.15% (active),-92.8% (active),-46.5% (active),-57.6% (active),-3.01% (active),–,–
Clc1ccc(-c2nc(-c3cccs3)no2)c(Cl)c1,63.5%,104%,90.1%,83.9%,–,103%,104%,83.2%,123%
O=C1NCN(c2ccccc2)C12CCN(CCCC(c1ccc(F)cc1)c1ccc(F)cc1)CC2,72%,78.2%,55.2%,41.4%,78.2%,61.9%,–,96.3%,81%
CC[C@@H]1OC(=O)[C@H](C)[C@@H](O[C@H]2C[C@@](C)(OC)[C@@H](O)[C@H](C)O2)[C@H](C)[C@@H](O[C@@H]2O[C@H](C)C[C@H](N(C)C)[C@H]2O)[C@](C)(O)C[C@@H](C)[C@@H]2N[C@@H](COCCOC)O[C@H]([C@H]2C)[C@]1(C)O,77.4%,104%,96.6%,–,–,94.8%,109%,111%,121%
Cc1ccc(NC(=O)COC(=O)c2ccc(S(=O)(=O)N3CCCCCC3)cc2)cc1,94.7%,33.4%,104%,104%,–,97.1%,119%,93.6%,144%
NC(N)=NC(N)=NCCCc1ccccc1,57.5% [100 µM],77.8% [100 µM],83.7% [100 µM],–,–,57.4% [100 µM],97% [100 µM],52.7% [100 µM],70.7% [100 µM]
O=C(CCc1nnc(Cn2cncn2)o1)c1nc2ccccc2[nH]1,99.1%,111%,103%,105%,97.9%,94.4%,105%,–,–
CC(c1ccccn1)C(C)(O)C(C)c1ccccn1 (stereo unspecified),99.7%,98.9%,98.7%,105%,95.6%,95.6%,111%,98.9%,105%
C=C(C)[C@@H]1C[C@H](O)Cc2cc(Cl)cc(Cl)c2N1,87.4%,103%,94.7%,102%,95%,92.3%,114%,–,–
COC(=O)CCC1=C(C)C(C)=N/C1=C\c1[nH]c(-c2ccc[nH]2)cc1OC,-34.9% (active),35%,-22.9% (active),-91.5% (active),-67.4% (active),-55.5% (active),10.7%,–,–
Clc1ccccc1[C@@H]1C[C@@H]2Cc3cc(Br)c4ccccc4c3N1O2,4.57% (active),38.2%,34.4%,30.2%,24.4%,37%,47.5%,–,–
N#Cc1c2ccccc2c2n1-c1ccccc1OC(c1ccccc1)C2=O (stereo unspecified),24.2%,23.5%,17.9%,10.6%,–,9.92% (active),–,32.1%,59.9%
c1ccc2c(c1)[nH]c1c2cc[n+]2cc3c(cc12)CCCC3,77.3%,35.1%,16.3%,18.3%,–,19.5%,32.7%,22.8%,-8.25% (active)
Cc1cc(C)c2c(c1)N1OC(C2)C[C@H]1/C=C/c1ccccc1 (stereo partly specified),109%,103%,107%,93.7%,88%,94.4%,104%,–,–
COc1ccc(-c2cn(-c3ccccc3)c(-c3ccccc3)n2)cc1OC,95.9%,117%,29.2%,74.5%,62.4%,14.5%,–,–,–
C/C(=N/N=C(N)N)c1ccc(Cl)cc1,81.3%,92.6%,89.4%,94.1%,–,86.5%,178%,42.3%,-5.11% (active)
NCCCc1nnc(CCC(=O)c2nc3ccccc3[nH]2)o1,90.8%,102%,102%,108%,90.2%,90.9%,105%,–,–
O=C(Nc1ccncc1)C(=O)c1cn(S(=O)(=O)c2cccc(F)c2)c2ccccc12,29.6%,76.5%,22.2%,28.7%,37.1%,45.2%,55.5%,47%,-7.51% (active)
